The list is not random: actives were taken first. Their share in the collection is about 11%.
MCF10A rereplic = A quantitative high throughput screen for small molecules that induce DNA re-replication in MCF 10a normal breast cells. MCF 10A DNA re-replication, Hoechst nuclear intensity, 48 h. hit rate 2.9% among 350,000. AID 624296, 2012. Potency, µM (titrated, usually from 46.1 µM), usual class: activators; further: nearly all actives have a fitted effect of over 50% in size
Gal4-VP16 FLuc = VP16 counterscreen qHTS for inhibitors of ROR gamma transcriptional activity; AID 2546, 2010; Drosophila S2 Gal4-VP16 UAS-luciferase, luminescence, 20 h; Potency, µM (highest dose often 53.6 µM), usual class: inhibitors; hit rate 3.5% among 310,000;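 further: Gal4-VP16 expression switched on by copper sulfate through the metallothionein promoter; nearly all actives have a fitted effect of over 50% in size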
SW480 rerep = A quantitative high throughput screen for small molecules that induce DNA re-replication in SW480 colon adenocarcinoma cells | hit rate 1.8% among 340,000 | SW480 DNA re-replication, Hoechst DNA content imaging, 48 h | AID 624297, 2012 | Potency, µM (highest dose often 46.1 µM), hits mostly activators; further: nearly all actives have a fitted effect of over 55% in size
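Hoechst fluorescence of nuclei (405 nm excitation, 500-530 nm emission) measured by plate-scanning imager after 48 hr compound exposure at 37 C; re-replication scored as increased number of nuclei with elevated intensity.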
RORgamma inh = qHTS for inhibitors of ROR gamma transcriptional activity | Nuclear receptor ROR-gamma (Mus musculus), P51450 | Drosophila S2 Gal4-RORgamma UAS-luciferase reporter, 20 h | Potency, µM (highest dose often 53.6 µM), most hits filed as inhibitors | hit rate 5.4% among 310,000; further: nearly all actives have a fitted effect of over 60% in size
Target sequence (P51450 whole entry, looked up, the tested form may be a part): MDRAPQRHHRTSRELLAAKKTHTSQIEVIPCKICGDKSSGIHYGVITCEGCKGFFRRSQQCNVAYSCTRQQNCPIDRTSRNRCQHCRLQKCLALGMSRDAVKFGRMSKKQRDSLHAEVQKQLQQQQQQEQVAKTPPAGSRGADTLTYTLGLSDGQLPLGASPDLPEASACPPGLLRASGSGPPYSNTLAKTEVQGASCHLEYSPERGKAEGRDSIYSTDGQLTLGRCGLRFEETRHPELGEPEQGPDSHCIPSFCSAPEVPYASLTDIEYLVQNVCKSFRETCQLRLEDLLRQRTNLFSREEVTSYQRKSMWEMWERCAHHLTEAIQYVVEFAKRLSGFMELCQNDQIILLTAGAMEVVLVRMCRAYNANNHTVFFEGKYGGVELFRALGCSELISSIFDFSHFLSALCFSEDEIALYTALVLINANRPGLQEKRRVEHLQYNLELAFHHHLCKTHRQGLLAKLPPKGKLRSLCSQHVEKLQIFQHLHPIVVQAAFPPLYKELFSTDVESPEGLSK
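Read-out: Photinus luciferase luminescence; inhibitors lower reporter signal. Insect Schneider cells with Gal4-ROR gamma fusion under metallothionein promoter, UAS reporter; 700 uM final copper sulfate induction, 20 hr, ambient temperature.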
IL-1B inflam inh = qHTS for Inhibitors of Inflammasome Signaling: IL-1-beta AlphaLISA Primary Screen; AID 743279, 2014; THP-1 LPS/ATP IL-1B secretion, AlphaLISA, 16 h; hits give low values; activity change, % at 57.5 µM; hit rate 4.7% among 360,000; in the data active means activity change below about -50%; inconclusive means mostly about -30% to -49%
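Secreted IL-1B measured by AlphaLISA bead assay after 16 h compound exposure of THP-1 cells; compounds (final up to 57.5 uM) added 1 h before LPS (250 ng/mL) and ATP (1.25 mM) stimulation; lower signal means less secretion.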
Hits are given with their value; i = inactive; ? = inconclusive; nt = no result shown; [ ] = dose if it differs, or a comment. Unless noted, the call rests on the fitted dose curve; in most records, active means well fitted curve in the direction sought with a large enough effect; inconclusive means small, poorly fitted or top-dose-only effect, or another doubt; inactive means no such curve, though single readings can be large; an effect the other way counts as inactive or inconclusive.

SMILES	MCF10A rereplic	Gal4-VP16 FLuc	SW480 rerep	RORgamma inh	IL-1B inflam inh
Cc1cc(C)c(N(Cc2ccccc2)S(=O)(=O)c2ccc(OCCNC(=O)c3cc4ccccc4o3)cc2)c(C(=O)NO)c1	nt	?	nt	10µM	nt
CCCCCc1cc(=O)oc2c(C(CCN(CC)CC)c3ccc(OC)cc3)c(OC)cc(OC)c12 (stereo unspecified)	?	8.9µM	i	?	?
COc1ccc(-c2nnc(SCC(=O)NNC(=O)c3ccc(C)cc3)o2)cc1	i	i	i	i	i
Cc1ccc(-n2nnnc2SCC(=O)Nc2cccnc2Cl)cc1	i	13µM	?	?	i
COc1cccc(Oc2cn[nH]c2-c2ccc(OCC(=O)NN)cc2O)c1	i	i	i	i	i
O=C(Nc1ccc(Cl)cc1Cl)NC1CCCC1	i	i	i	i	i
O=C1OCCN1C(=O)[C@H]1[C@H](c2ccccc2)C(c2cccc(Cl)c2)=NN1c1ccccc1	?	i	18.4µM	i	i
COc1ccc(NC2C[C@H]3CCCC(=O)N4CC[C@@H](C2)[C@@H]34)cc1 (stereo partly specified)	nt	i	nt	i	nt
C/C(CCC12CC3CC(CC(C3)C1)C2)=N\NC(N)=S	?	4.47µM	3.26µM	1.26µM	i
CC(C)CNC(=O)C(=O)NCC1OCCN1S(=O)(=O)c1cccs1 (stereo unspecified)	i	nt	i	nt	i
CC1(C)CC(Cc2ccc(Cl)nc2)N(C(=O)OC(C)(C)C)C1 (stereo unspecified)	nt	nt	nt	nt	i
COc1ccc([C@H]2Cc3cc(O)cc(O)c3C(=O)O2)cc1O	?	nt	i[9.22 µM]	nt	i
C=C(CO)C1Cc2c(ccc3c(=O)c4c(oc23)COc2cc(OC)c(OC)cc2-4)O1 (stereo unspecified)	nt	i	nt	i	nt
CN1CCN(S(=O)(=O)c2ccc(N3CCN(S(=O)(=O)/C=C/c4ccccc4)CC3)nc2)CC1	7.3µM	i	?	i	i
CCC(=O)N(C1=C(NC(C)C)C(=O)c2ccccc2C1=O)C(C)C	i	?	i	10µM	i
Cc1ccc(NC(=O)c2cccc(NC(=O)/C=C/c3ccco3)c2)cc1C	?	i	i	i	i
COc1ccc(-n2nnnc2SCC(=O)Nc2cc(OC)c([N+](=O)[O-])cc2C)cc1	4.6µM	10µM	i	6.3µM	i
Cc1cc(C)nc(N/N=C/c2ccccc2)n1	i	i	i	?	i
O=C(Nc1nnc(SCc2cccc(F)c2)s1)c1ccco1	0.291µM	i	i	i	i
CN1C(c2ccc(F)cc2)=CS/C1=C(/C#N)c1nnc(N2CCOCC2)n1-c1ccccc1	i	i	i	i	i
Cc1ccc2nc(C)/c(=N\O)c(C)nc2c1	i	i	i	11µM	i
COc1ccc(-c2sc3ccccc3c2/C=C/c2ccncc2)cc1	7.3µM	nt	i	nt	i
Cc1ccc(C)c(NCCCCCCCC(=O)O)c1	nt	nt	nt	nt	i
COc1cc(C(C[N+](=O)[O-])c2c(C)cc3ccccn23)ccc1O (stereo unspecified)	?	?	?	16µM	-97
S=c1[nH]nc(COc2ccccc2)n1/N=C/c1ccc(Br)s1	?	?	i	2.5µM	i
SMILES	MCF10A rereplic	Gal4-VP16 FLuc	SW480 rerep	RORgamma inh	IL-1B inflam inh
CCN(CC)S(=O)(=O)c1cccc(NC(=O)CNc2cccc(S(=O)(=O)N3CCCC3)c2)c1	?	0.71µM	i	i	i
CC(=O)NC12CC3CC(C1)CC(C(=O)Oc1ccc(N(C)S(=O)(=O)c4cc(C)ccc4C)cc1)(C3)C2	i	nt	i	nt	i
O=C(O)CSc1cc(NS(=O)(=O)c2ccc(Cl)cc2)c2ccccc2c1O	23.1µM	?	?	i	-84.2
Cc1cc(C(=O)CSc2nnc(-c3cccs3)n2Cc2ccccc2)c(C)n1C	i	i	i[9.22 µM]	i	?
Nc1ccc2oc(-c3ccc4nc[nH]c4c3)nc2c1	i	?	?	?	i
CNC(=S)N/N=C(\C)c1cccc(C(F)(F)F)c1	i	3.55µM	i	1.12µM	i
COc1ncnc2c1NC1=C(S2)C(=NCCC(=O)O)CC(C)(C)C1	i	18µM	i	?	i
S=c1[nH]nc(COc2ccccc2)n1/N=C/c1ccc(Cl)cc1Cl	?	i	i	7.1µM	i
CCc1ccc2oc(C(=O)N3CCN(c4ccc(OC)cc4)CC3)cc(=O)c2c1	i	i	i	i	-84
O=C(NNC(=S)NC1CCCCC1)c1cccc(S(=O)(=O)Nc2ccccc2Cl)c1	i	?	?	3.98µM	i
S=C(Nc1ccc2c(c1)OCCO2)Nc1ccccc1Cl	i	?	i	?	i
Cc1cc(C)cc(-n2ncc3c2CCCC3NC(=O)c2ccccc2N2CCOCC2)c1 (stereo unspecified)	?	i	21µM	i	i
CC(=O)c1cccc(NC(=S)NC(=O)Cc2ccccc2)c1	i	5.01µM	i	1.41µM	i
CC1(C)CC(=O)C2=C(C1)c1c(ccc3ccccc13)NC2c1ccc(C(=O)O)cc1 (stereo unspecified)	i	i	?	i	i
O=C(Nc1sc2c(c1C(=O)O)CCCCC2)c1ccco1	?	?	i	i	i
CC(C)C[C@@H](CC(=O)N[C@@H](CCC(=O)O)CC(=O)O)NC(=O)[C@@H]1CNCC[C@H]1NC(=O)C[C@H](CCCN)NC(=O)C[C@H](Cc1ccccc1)NC(=O)[C@@H]1CNCC[C@H]1N	nt	i	nt	i	nt
COc1ccc(NC(=O)CN2C(=O)NC3(CCCC3)C2=O)c(OC)c1	i	i	i	i	i
O=C(Nc1nc(-c2ccccn2)cs1)c1cc(Cl)ccc1[N+](=O)[O-]	i	2.8µM	?	1.1µM	i
CC1=Nc2cc(C(=O)NCCCN3CCOCC3)ccc2Sc2c(C)ccc(C)c21	?	i	16µM	i	-73
CCOc1ccc(C(C)NC(=O)c2cc(=O)[nH]c3ccccc23)cc1OCC (stereo unspecified)	i	i	i	i	i
Cn1cc(CNCc2ccc(-n3cccn3)cc2)c(-c2ccccc2F)n1	i	11.2µM	i	?	i
CC(=O)c1sc(NC(=O)c2cccc(N3C(=O)CCC3=O)c2)nc1-c1ccccc1	i	nt	i	nt	i
O=C(CN(Cc1ccccc1)C(=O)CSc1nnc(COc2ccccc2)o1)NC1CCCC1	i	i	i	i	i
COc1ccc(Nc2nc(-c3cccnc3)cs2)c(OC)c1	i	i	i	?	?
CCc1ccc(C2C(C#N)=C(N)C(C#N)(C#N)C3=CCC(C(C)(C)C)CC32)cc1 (stereo unspecified)	15µM	?	8.2µM	?	-58
O=C1c2cccc3c(N4CCCCC4)ccc(c23)C(=O)N1c1ccccc1O	5.8µM	?	18.4µM	i	i
COc1ccc(-c2nc(CN3CCN(Cc4cccc(Cl)c4)CC3)c(C)o2)cc1	i	?	i	11µM	i
